The record followed here is the supplement of paper PMC6555819.

Common to all, as to assay: PBM binding z-score (relative to random genomic background probes); higher = stronger binding; sequences stand for … in GC…GCGATTGACAGCGTAGAATGAAGG
Experiment [1] has as its system FXR:RXRa (NR concentration 270 nM, RXRa partner concentration 90 nM). In short, it runs like this: (§1)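 Regression normalization was applied to scanned fluorescence from custom Agilent 4×180K protein-binding microarrays. Before scanning, arrays were incubated 1 h with ligand-free nuclear receptor dimers, and binding was detected with antibodies against each partner (one per run). Binding z-scores use the random background probes as reference.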

Experiment [2] has as its system LXRa:RXRa (NR concentration 270 nM, RXRa partner concentration 90 nM). In short, it runs like this:
as §1

Experiment [3] deals with LXRa homodimer (NR concentration 270 nM). In short, it runs like this:
as §1

In experiment [4] the test system is LXRb:RXRa (NR concentration 270 nM, RXRa partner concentration 90 nM). In short, it runs like this: as §1
Experiment [5] has as its system LXRb homodimer (NR concentration 270 nM). In short, it runs like this:
as §1

Experiment [6] concerns PPARa:RXRa (NR concentration 270 nM, RXRa partner concentration 90 nM). In short, it runs like this: as §1
Experiment [7] deals with PPARg:RXRa (NR concentration 180 nM, RXRa partner concentration 90 nM). In short, it runs like this: as §1
The test system of experiment [8] is PPARg:RXRa 270nM:90nM, anti-RXR (NR concentration 270 nM, RXRa partner concentration 90 nM). In short, it runs like this: as §1
The subject of experiment [9] is PPARg:RXRa 30nM:10nM, anti-RXR (NR concentration 30 nM, RXRa partner concentration 10 nM). In short, it runs like this:
as §1

Experiment [10] has as its system PPARg:RXRa 90nM:30nM, anti-RXR (NR concentration 90 nM, RXRa partner concentration 30 nM). In short, it runs like this:
as §1

As for ACAGACAGGTGACGAAGGTAACTCAGGCTATCAT, the PBM binding z-score in [1] is -0.34; in experiment [2], -0.14; in experiment [3], -0.233; in experiment [4] it was -0.231; in [5], -0.858; in experiment [6] it was 0.582. Also, the PBM binding z-score in [7] is 0.955; in experiment [8], 0.489; in experiment [9], -0.242; in [10], 0.424.

With CGAACTAGGTCGGAACAGGACAGTGAAGGATGAT, the PBM binding z-score in [1] was -0.0248; in experiment [2], -0.452; in experiment [3], -0.434; in experiment [4] it was -0.642; in experiment [5] it was -1; in experiment [6] it was 0.71. Besides, the PBM binding z-score in experiment [7] amounted to 1.23; in experiment [8], 0.719; in experiment [9] it was 0.0935; in experiment [10], 0.234.

For ACTAGCAGGCCAAGTTTGGGTCACTCACACAAAG, the PBM binding z-score was 0.272 in [1]; 0.288 in experiment [2]; -0.0849 in [3]; 0.693 in [4]; -0.282 in experiment [5]; 1.41 in [6]. Also, the PBM binding z-score is 0.507 in [7], 0.233 in [8], -0.397 in [9] and -0.0603 in [10].

As to TGATATAGGTAAAGGTGAAAGTCGAACGATATGA, the PBM binding z-score in experiment [1] was 1.07; in [2], 1.26; in experiment [3], 0.291; in experiment [4], 1.47; in experiment [5] it was 0.036; in experiment [6], 3.47. The PBM binding z-score in experiment [7] worked out at 5.08; in experiment [8], 5.2; in experiment [9], 3.64; in [10], 5.25.

Regarding TCTCCTAGGTCAGTTGGTCAGCTAACGAGCTGCC, the PBM binding z-score is 1.57 in experiment [1]; 1.17 in experiment [2]; 0.111 in [3]; 1.26 in experiment [4]; 1.43 in experiment [5]; 1.89 in experiment [6]. The PBM binding z-score in experiment [7] turned out to be 0.491; in experiment [8], 2.47; in experiment [9] it was 2.9; in [10], 2.75.

Take GATACAGGGTCAGCTAGAGGCCAGTGTATGGAAA: the PBM binding z-score in [1] was 4.14; in [2], 2.46; in experiment [3], -0.408; in [4] it was 2.42; in [5] it was -0.768; in experiment [6], 4.11. The PBM binding z-score in experiment [7] is 3.25; in experiment [8] it was 3; in [9], 1.16; in experiment [10], 1.86.

ATCTCTAGGTAACAAGTTAAGTGAAAGAGAGGAC: the PBM binding z-score in experiment [1] was 0.803; in [2] it was 0.557; in [3], 0.231; in experiment [4] it was 0.236; in experiment [5], 0.69; in experiment [6], 1.55. Besides, the PBM binding z-score in experiment [7] worked out at 2.23; in experiment [8] it was 3.1; in experiment [9], 1.59; in [10], 2.7.

For TTTCCAAGGTGAGCTGAGGTCGTTGATCCAACTC, the PBM binding z-score in [1] is 2.71; in experiment [2], 1.69; in experiment [3], -0.117; in experiment [4], 0.979; in experiment [5], -0.192; in experiment [6], 1.94. Moreover, the PBM binding z-score in [7] was 0.0102; in [8], 1.07; in experiment [9] it was 0.576; in experiment [10], 0.913.

Consider AGTCAAAGTTCATCTAGGTAACGCAAGATATGCT, for which the PBM binding z-score was found to be 6.85 in [1]; 5.91 in [2]; 4.93 in experiment [3]; 3.61 in experiment [4]; 1.83 in [5]; 4.83 in [6]. For the same sequence, the PBM binding z-score in experiment [7] was 6.39; in experiment [8], 6.35; in experiment [9] it was 3.58; in experiment [10], 5.58.

ACTAGCAGGCCAAGTTTCGGTCACTCAAACAAAG: the PBM binding z-score in [1] is -0.253; in experiment [2], -0.249; in [3] it was 0.38; in [4] it was -0.133; in experiment [5] it was -0.471; in experiment [6], -0.0764. In addition, the PBM binding z-score in experiment [7] is -0.26; in experiment [8], -0.531; in experiment [9] it was -0.703; in [10], -0.73.

AGAATGAGGTGATTAAGATCAGGGAATTGCGGTC: the PBM binding z-score in experiment [1] was -0.0476; in [2], -0.338; in experiment [3] it was -0.29; in [4] it was -0.384; in [5], -0.427; in experiment [6] it was 0.785. The PBM binding z-score is 0.618 in experiment [7], 0.415 in [8], -0.0538 in [9] and 0.0296 in experiment [10].
